In PubChem BioAssay (NCATS):
Results filed as inconclusive are left out. Active and inactive are the calls of the source. Unless noted, calls come from the whole dose curve; as a rule, active = well fitted curve in either direction with a large enough effect (not every such curve was filed as active); inconclusive = small, poorly fitted or top-dose-only effect, or another doubt; inactive = flat fitted curve, though single readings scatter.

What was measured:
[1] = AP1 Signaling Pathway (AID 357); details: ME-180 AP-1-bla reporter, EGF-induced, beta-lactamase ratio, 5 h; at 17.2 µM (top of the series) unless noted;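 note: ME-180 reporter cells stimulated with EGF at its EC50 level; % is set by controls: 0 for no effect and ±100 for the full control effect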
Procedure, shortened: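 Modulation of EGF-driven AP-1 transcription was assessed with a beta-lactamase reporter in ME-180 cells. Compound and EC50 EGF were co-incubated 5 hours at 37 °C before 2.5-hour CCF4 loading at room temperature and dual-emission reading.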

[2] = NFAT Signaling Pathway (AID 444); details: Jurkat NFAT-bla M1, carbachol, beta-lactamase ratio, 5 h; at 17.2 µM (top of the series) unless noted;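 note: carbachol stimulus at about its EC50 of 1 µM final; % is set by controls: 0 for no effect and ±100 for the full control effect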
Procedure, shortened: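 Jurkat cells with NFAT-driven β-lactamase reporter and co-expressed M1 receptor, stimulated with carbachol (final 1 uM, ~EC50), compound titration, 5 h at 37 °C. CCF4 loaded 1 h at RT; 460/530 nm ratio gave %activity and AC50.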

[3] = Stat Signaling Pathway (AID 446);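 note: ME-180 cervical cancer cells given 40 pM IL-6 alongside compound; SIE-controlled beta-lactamase reporter measured as 460/530 nm FRET emission ratio; % is set by controls: 0 for no effect and ±100 for the full control effect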
Procedure, shortened: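 Reporter line: ME-180 cervical carcinoma, SIE-beta-lactamase. Treatment: compound with 40 pM IL-6, 5 hrs, 37 C, in low-serum OPTI-MEM with 10 mM HEPES pH 7.3. Detection: 460/530 nm fluorescence.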

[4] = target: Glucocorticoid receptor (Homo sapiens) (UniProt P04150); assay: GR-GFP Redistribution (AID 450;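 active = compounds whose dose series gives a full or clear partial fitted curve of increased nuclear translocation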; note: potency is the fitted concentration of half-maximal effect); details: U2OS GR-GFP nuclear translocation, laser cytometry, 2 h
Sequence of Glucocorticoid receptor (Homo sapiens) (P04150 whole entry, looked up): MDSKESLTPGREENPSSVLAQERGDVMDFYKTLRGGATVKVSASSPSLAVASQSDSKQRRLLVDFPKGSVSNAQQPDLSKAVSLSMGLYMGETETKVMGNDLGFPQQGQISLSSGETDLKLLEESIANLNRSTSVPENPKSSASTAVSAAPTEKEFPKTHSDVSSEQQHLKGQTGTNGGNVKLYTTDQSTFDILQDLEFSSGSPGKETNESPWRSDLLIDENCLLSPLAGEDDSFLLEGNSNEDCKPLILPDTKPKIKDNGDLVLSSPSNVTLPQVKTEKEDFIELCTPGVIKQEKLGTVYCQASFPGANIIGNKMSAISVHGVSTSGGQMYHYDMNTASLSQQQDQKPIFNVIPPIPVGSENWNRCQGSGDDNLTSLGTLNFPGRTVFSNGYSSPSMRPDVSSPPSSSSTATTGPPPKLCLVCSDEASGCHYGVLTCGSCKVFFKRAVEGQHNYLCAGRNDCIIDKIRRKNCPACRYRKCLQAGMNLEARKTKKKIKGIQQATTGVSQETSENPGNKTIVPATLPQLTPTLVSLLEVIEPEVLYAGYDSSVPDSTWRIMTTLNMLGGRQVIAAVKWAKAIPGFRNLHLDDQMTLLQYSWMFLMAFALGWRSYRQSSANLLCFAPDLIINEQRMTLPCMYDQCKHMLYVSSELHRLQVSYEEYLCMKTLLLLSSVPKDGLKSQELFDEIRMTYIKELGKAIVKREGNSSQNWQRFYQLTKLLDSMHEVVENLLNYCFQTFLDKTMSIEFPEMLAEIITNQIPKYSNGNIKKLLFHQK

C=CCn1c(O)c(C=NCCN(C)C)c(=O)[nH]c1=O
inactive: activity change, negative = inhibition [1] 1.63% | activity change, negative = inhibition [2] -6.46% | outcome [3] | Potency [4] > 20.6 µM

CCCCNC(=O)Nc1ccc(C(O)(C(=O)OCC)C(F)(F)F)cc1 (stereo not given)
inactive: activity change, negative = inhibition [1] -5.83% | activity change, negative = inhibition [2] 30% | outcome [3] | Potency [4] > 20.6 µM

CCCCSP1(=S)NCCCN1
inactive: activity change, negative = inhibition [1] -7.63% | activity change, negative = inhibition [2] -2.25% | outcome [3] | Potency [4] > 20.6 µM

CC1=NOC2(C)Nc3ncnn3C(c3ccccc3)C12 (stereo not given)
inactive: activity change, negative = inhibition [1] 20.5% | activity change, negative = inhibition [2] -2.94% | outcome [3] | Potency [4] > 20.6 µM

COc1ccc2c(c1)c(C(=O)O)c(C)n2CC(C)C
inactive: activity change, negative = inhibition [1] 12.3% | activity change, negative = inhibition [2] 1.61% | outcome [3] | Potency [4] > 20.6 µM
